In PubChem BioAssay (NCATS):
Inconclusive results are not listed. The source made the active and inactive calls. The call rests on the fitted dose curve; in most records, active means well fitted curve in the direction sought with a large enough effect; inconclusive means small, poorly fitted or top-dose-only effect, or another doubt; inactive means no such curve, though single readings can be large; an effect the other way counts as inactive or inconclusive.

What was measured:
[1] = Quantitative High-Throughput drug screen in 47 multiple myeloma cell lines against the NCATS MIPE library collection: AMO1_DSMZ cell viability assay (AID 1918927; further: nearly all actives have a fitted effect of over 30% in size; further: potency means the concentration at half of the fitted maximal effect); settings: AMO1 myeloma cells viability, CellTiter-Glo ATP luminescence, 48 h; series mostly up to 45.8 µM
Outline: (§1)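 Viability readout: CellTiter-Glo luminescence following 5 min room-temperature incubation with reagent. Prior exposure: 48 h, 37C, humidified 5% CO2, 500 cells per well.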

[2] = Quantitative High-Throughput drug screen in 47 multiple myeloma cell lines against the NCATS MIPE library collection: ARP1_JJKsccF8 cell viability assay (AID 1918928; further: nearly all actives have a fitted effect of over 40% in size; further: potency means the concentration at half of the fitted maximal effect); settings: ARP1 myeloma cells viability, CellTiter-Glo ATP, 48 h; series mostly up to 45.8 µM
Outline: (§2)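 Viability screen: myeloma cells (500/well) incubated 48 h at 37 °C, humidified 5% CO2, with pinned library compounds; CellTiter-Glo added, luminescence read; DMSO wells set 100%, medium-only wells 0%.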

[3] = Quantitative High-Throughput drug screen in 47 multiple myeloma cell lines against the NCATS MIPE library collection: ARD_JJKsccE7 cell viability assay (AID 1918929; further: potency means the concentration at half of the fitted maximal effect); settings: ARD myeloma cell line viability, CellTiter-Glo, 48 h; series mostly up to 45.8 µM
Outline: as §1

[4] = Quantitative High-Throughput drug screen in 47 multiple myeloma cell lines against the NCATS MIPE library collection: KHM11_PLB cell viability assay (AID 1918962); settings: KHM11 myeloma cell viability, CellTiter-Glo ATP luminescence, 48 h; series mostly up to 45.8 µM; further: nearly all actives have a fitted effect of over 35% in size; further: potency means the concentration at half of the fitted maximal effect
Outline: (§3)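 Approved and investigational drugs from MIPE 4.0 were added by pin tool to 500 cells per well. After 48 hours at 37C, ATP-based CellTiter-Glo luminescence indicated remaining viability.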

[5] = Quantitative High-Throughput drug screen in 47 multiple myeloma cell lines against the NCATS MIPE library collection: JIM3_ECACC cell viability assay (AID 1918963; further: nearly all actives have a fitted effect of over 35% in size; further: potency means the concentration at half of the fitted maximal effect); settings: JIM3 myeloma viability, CellTiter-Glo ATP, 48 h; series mostly up to 45.8 µM
Outline: as §3

[6] = Quantitative High-Throughput drug screen in 47 multiple myeloma cell lines against the NCATS MIPE library collection: INA6_PLB cell viability assay (AID 1918965; further: potency means the concentration at half of the fitted maximal effect; nearly all actives have a fitted effect of over 55% in size); settings: INA6 myeloma viability, CellTiter-Glo ATP luminescence, 48 h; series mostly up to 45.8 µM
Outline: (§4)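 Inhibition of cell viability is measured here. Each line was plated at 500 cells per well, treated with MIPE 4.0 drugs, kept 48 hours at 37C, then assayed for ATP content by CellTiter-Glo luminescence.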

[7] = Quantitative High-Throughput drug screen in 47 multiple myeloma cell lines against the NCATS MIPE library collection: H1112_PLB cell viability assay (AID 1918967; further: nearly all actives have a fitted effect of over 30% in size; further: potency means the concentration at half of the fitted maximal effect); settings: H1112 myeloma cells viability, ATP luminescence, 48 h; series mostly up to 45.8 µM
Outline: as §1

[8] = Quantitative High-Throughput drug screen in 47 multiple myeloma cell lines against the NCATS MIPE library collection: Karpas620_DSMZ cell viability assay (AID 1918959); settings: Karpas620 myeloma viability, CellTiter-Glo ATP luminescence, 48 h; series mostly up to 45.8 µM; further: nearly all actives have a fitted effect of over 30% in size; further: potency means the concentration at half of the fitted maximal effect
Outline: as §3

[9] = Quantitative High-Throughput drug screen in 47 multiple myeloma cell lines against the NCATS MIPE library collection: JJN3_DSMZ cell viability assay (AID 1918966; further: nearly all actives have a fitted effect of over 50% in size; further: potency means the concentration at half of the fitted maximal effect); settings: JJN3 myeloma cells viability, CellTiter-Glo ATP, 48 h; series mostly up to 45.8 µM
Outline: as §1

[10] = Quantitative High-Throughput drug screen in 47 multiple myeloma cell lines against the NCATS MIPE library collection: Karpas25_ECACC cell viability assay (AID 1918968; further: nearly all actives have a fitted effect of over 35% in size; further: potency means the concentration at half of the fitted maximal effect); settings: Karpas25 myeloma viability, CellTiter-Glo ATP, 48 h; series mostly up to 45.8 µM
Outline: as §1

[11] = Quantitative High-Throughput drug screen in 47 multiple myeloma cell lines against the NCATS MIPE library collection: KMS27_JCRB cell viability assay (AID 1918970); settings: KMS27 myeloma cells, CellTiter-Glo ATP viability, 48 h; viability (% of DMSO): at 45.8 µM (top of the series); further: nearly all actives have a fitted effect of over 30% in size; further: potency means the concentration at half of the fitted maximal effect
Outline: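 Myeloma cells (500 per well) were exposed to MIPE 4.0 compounds for 48 h at 37 °C, 5% CO2; viability was read as ATP luminescence with CellTiter-Glo, normalized to DMSO-only (100%) and media-only (0%) wells.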

[12] = Quantitative High-Throughput drug screen in 47 multiple myeloma cell lines against the NCATS MIPE library collection: EJM_DSMZ cell viability assay (AID 1918926; further: nearly all actives have a fitted effect of over 30% in size); settings: EJM myeloma cell viability, CellTiter-Glo ATP, 48 h; series mostly up to 45.8 µM
Outline: as §1

[13] = Quantitative High-Throughput drug screen in 47 multiple myeloma cell lines against the NCATS MIPE library collection: KMM1_JCRB cell viability assay (AID 1918960); settings: KMM1 myeloma viability, CellTiter-Glo ATP luminescence, 48 h; series mostly up to 45.8 µM; further: nearly all actives have a fitted effect of over 30% in size; further: potency means the concentration at half of the fitted maximal effect
Outline: as §2

[14] = Quantitative High-Throughput drug screen in 47 multiple myeloma cell lines against the NCATS MIPE library collection: JIM1_ECACC cell viability assay (AID 1918964; further: potency means the concentration at half of the fitted maximal effect); settings: JIM1 myeloma viability, CellTiter-Glo ATP luminescence, 48 h; series mostly up to 45.8 µM
Outline: as §1

[15] = Quantitative High-Throughput drug screen in 47 multiple myeloma cell lines against the NCATS MIPE library collection: Karpas417_ECACC cell viability assay (AID 1918961); settings: Karpas417 myeloma viability, CellTiter-Glo ATP luminescence, 48 h; viability (% of DMSO): at 45.8 µM (top of the series); further: potency means the concentration at half of the fitted maximal effect
Outline: as §4

C#C[C@]1(O)CC[C@H]2[C@H]3CCc4cc(OC)ccc4[C@H]3CC[C@@]21C
inactive: Potency [2] | Potency [5] | Potency [7]
active: Potency [1] 26.4 µM | Potency [3] 23.5 µM | Potency [4] 18.7 µM | Potency [6] 16.6 µM

CN1N=C(N)c2cn([C@@H]3O[C@H](COP(=O)(O)O)[C@@H](O)[C@@H]3O)c3ncnc1c23
active: Potency [1] 0.0935 µM | Potency [2] 0.469 µM | Potency [8] 0.0833 µM | Potency [4] 0.372 µM | Potency [5] 0.469 µM | Potency [9] 2.96 µM | Potency [7] 0.526 µM | Potency [10] 0.372 µM | Potency [11] 0.0662 µM

C[C@]12C=CC(=O)C=C1CC[C@@H]1[C@@H]2[C@@H](O)C[C@@]2(C)[C@@H]1CC[C@]2(O)C(=O)CO
inactive: Potency [12] | Potency [8] | Potency [5] | Potency [7] | Potency [11]
active: Potency [13] 0.209 µM | Potency [6] 5.9 µM | Potency [10] 0.296 µM

O=C(Nc1cccc2c(=O)cc(-c3nn[nH]n3)oc12)c1ccc(OCCCCc2ccccc2)cc1
active: Potency [6] 18.7 µM | Potency [10] 18.7 µM

CCOC(=O)c1c(CSc2ccccc2)n(C)c2cc(Br)c(O)c(CN(C)C)c12
active: Potency [1] 26.4 µM | Potency [6] 16.6 µM | Potency [9] 11.8 µM | Potency [7] 6.62 µM | Potency [10] 16.6 µM | Potency [11] 26.4 µM
inactive: Potency [4]

C[C@@H]1[C@H](O)[C@@H](C)C=CC=CC=CC=CC=CC=CC=C[C@H](O[C@@H]2O[C@H](C)[C@H](O)[C@H](N)[C@@H]2O)C[C@@H]2O[C@](O)(C[C@@H](O)C[C@@H](O)[C@H](O)CC[C@@H](O)C[C@@H](O)CC(=O)O[C@H]1C)C[C@H](O)[C@@H]2C(=O)O
inactive: Potency [8]
active: Potency [2] 7.43 µM | Potency [5] 3.32 µM | Potency [7] 3.32 µM | Potency [10] 3.32 µM

CC[C@@H]([C@H](C)O)n1ncn(-c2ccc(N3CCN(c4ccc(OCC5CO[C@@](Cn6cncn6)(c6ccc(F)cc6F)C5)cc4)CC3)cc2)c1=O (stereo partly drawn)
inactive: Potency [4]
active: Potency [1] 7.43 µM | Potency [8] 5.9 µM | Potency [13] 5.9 µM | Potency [5] 5.26 µM | Potency [6] 10.5 µM | Potency [9] 4.18 µM | Potency [10] 6.62 µM

CCOC(=O)N1c2ccc(C(F)(F)F)cc2[C@@H](N(Cc2cc(C(F)(F)F)cc(C(F)(F)F)c2)C(=O)OC)C[C@H]1CC
inactive: Potency [1] | Potency [3] | Potency [8] | Potency [13] | Potency [14] | Potency [7] | Potency [11]
active: Potency [2] 4.69 µM

Cc1nc(NC(=O)N2CCC[C@@H]2C(N)=O)sc1-c1csc(C(C)(C)C)n1
active: Potency [1] 5.26 µM | Potency [2] 6.62 µM | Potency [8] 14.8 µM | Potency [13] 1.05 µM | Potency [15] 1.05 µM | Potency [4] 3.72 µM | Potency [5] 5.9 µM | Potency [14] 1.32 µM | Potency [6] 16.6 µM | Potency [9] 6.62 µM | Potency [7] 2.09 µM | Potency [10] 5.9 µM

O=[N+]([O-])c1ccc(Nc2ccccc2-c2ccccc2)c2nonc12
active: Potency [8] 20.9 µM | Potency [6] 26.4 µM | Potency [7] 18.7 µM | Potency [10] 18.7 µM | Potency [11] 20.9 µM
inactive: Potency [2]

Cc1ccc(C(=O)N(CCCN)[C@@H](c2nc3cc(Cl)ccc3c(=O)n2Cc2ccccc2)C(C)C)cc1
active: Potency [13] 0.001 µM | Potency [4] 10.5 µM | Potency [9] 18.7 µM | viability (% of DMSO) [11] 70.3%
inactive: Potency [2] | Potency [15] | Potency [5] | Potency [14]

CC(C)(C)c1[nH]cnc1C=c1[nH]c(=O)c(=Cc2ccccc2)[nH]c1=O
active: Potency [9] 0.0481 µM
inactive: Potency [1] | Potency [3] | Potency [13] | Potency [5] | Potency [14]

CCCCc1ccc(NS(=O)(=O)c2ccc(C)c(C(=O)N3CCN(c4cccc(C)c4C)CC3)c2)cc1
inactive: Potency [1] | Potency [8] | Potency [13] | Potency [11]
active: Potency [2] 20.9 µM | Potency [5] 16.6 µM | Potency [9] 23.5 µM

CCCCC(C=O)NC(=O)C(CC(C)C)NC(=O)OCc1ccccc1 (stereo not drawn)
inactive: Potency [1] | Potency [3] | Potency [8] | Potency [13] | Potency [4] | Potency [7] | Potency [11]
active: Potency [6] 16.6 µM

CC(C)CN(C[C@H](O)[C@H](Cc1ccccc1)NC(=O)O[C@H]1CCOC1)S(=O)(=O)c1ccc(N)cc1
active: Potency [9] 1.87 µM | Potency [7] 18.7 µM
inactive: Potency [1] | Potency [8] | Potency [13] | Potency [11]

CN(C)CCOc1ccc(C(=C(CCCl)c2ccccc2)c2ccccc2)cc1
inactive: Potency [1] | Potency [2] | Potency [13] | Potency [15] | Potency [4] | Potency [14] | Potency [10] | Potency [11]
active: Potency [6] 4.18 µM

NC(=O)c1nnn(Cc2cc(Cl)c(C(=O)c3ccc(Cl)cc3)c(Cl)c2)c1N
active: Potency [13] 5.9 µM | Potency [5] 26.4 µM | Potency [6] 14.8 µM | Potency [9] 20.9 µM
inactive: Potency [15] | Potency [4]

COc1c(C)c2c(c(O)c1CC=C(C)CCC(=O)O)C(=O)OC2
inactive: Potency [8] | Potency [13]
active: Potency [1] 0.935 µM | Potency [2] 6.62 µM | Potency [5] 4.69 µM | Potency [14] 9.35 µM | Potency [6] 0.935 µM | Potency [7] 4.18 µM | Potency [10] 13.2 µM

CN(C(Cc1ccc(OS(=O)(=O)c2cccc3cnccc23)cc1)C(=O)N1CCN(c2ccccc2)CC1)S(=O)(=O)c1cccc2cnccc12 (stereo not drawn)
active: Potency [1] 8.33 µM | Potency [3] 5.9 µM | Potency [8] 5.9 µM | Potency [15] 4.18 µM | Potency [5] 6.62 µM | Potency [14] 1.87 µM | Potency [6] 3.72 µM | Potency [9] 5.9 µM | Potency [7] 8.33 µM | Potency [10] 11.8 µM

Cc1ccc(NC(=O)c2cccc(N(C)C)c2)cc1NC(=O)c1ccc(O)cc1
active: Potency [1] 0.235 µM | Potency [8] 5.9 µM | Potency [4] 13.2 µM | Potency [6] 16.6 µM | Potency [7] 0.166 µM | Potency [10] 0.118 µM | Potency [11] 1.05 µM

CCNC(=O)Nc1ccc(Oc2ncnc(N)c2C=NOC)cc1Cl
inactive: Potency [7]
active: Potency [1] 2.96 µM | Potency [2] 20.9 µM | Potency [3] 5.9 µM | Potency [8] 4.69 µM | Potency [13] 4.69 µM | Potency [5] 9.35 µM | Potency [14] 2.64 µM

Nc1nc(Cl)nc2c1ncn2[C@@H]1O[C@H](CO)[C@@H](O)[C@H]1F
active: Potency [1] 0.0418 µM | Potency [2] 2.35 µM | Potency [3] 0.418 µM | Potency [8] 0.469 µM | Potency [4] 0.0148 µM | Potency [5] 0.418 µM | Potency [6] 0.0148 µM | Potency [9] 0.372 µM | Potency [10] 0.526 µM

CC(C)C[C@H](NC(=O)c1cc2ccccc2s1)C(=O)N1CCN(C(=O)[C@H](CO)NS(=O)(=O)c2ccc(Cl)cc2Cl)CC1
inactive: Potency [11]
active: Potency [5] 20.9 µM | Potency [9] 18.7 µM | Potency [7] 20.9 µM | Potency [10] 26.4 µM

COc1cc([C@@H]2c3cc4c(cc3[C@@H](O[C@@H]3O[C@@H]5CO[C@@H](C)O[C@@H]5[C@H](O)[C@@H]3O)[C@H]3COC(=O)[C@H]23)OCO4)cc(OC)c1O
active: Potency [6] 0.332 µM
inactive: Potency [4] | Potency [9]

Cc1ccc(C(=O)N(CCCN)[C@@H](c2oc3cc(Cl)ccc3c(=O)c2Cc2ccccc2)C(C)C)cc1
inactive: Potency [2] | Potency [5]
active: Potency [1] 0.001 µM | Potency [13] 0.001 µM | Potency [9] 18.7 µM
